Assay results taken from PubChem BioAssay (NCATS).
Results filed as inconclusive are left out. Calls of active or inactive are those of the source. Calls come from the whole dose curve; as a rule, active = well fitted curve in the direction sought with a large enough effect; inconclusive = small, poorly fitted or top-dose-only effect, or another doubt; inactive = no such curve, though single readings can be large; an effect the other way counts as inactive or inconclusive.

Columns and labels:
[1] = molecular target: Cytochrome P450 3A4 (Homo sapiens) (UniProt P08684); assay: qHTS Assay for Inhibitors and Substrates of Cytochrome P450 3A4 (AID 884); note: nearly all actives have a fitted effect of over 50% in size; note: potency is the fitted concentration of half-maximal effect
Chain of Cytochrome P450 3A4 (Homo sapiens) (P08684 whole entry, looked up): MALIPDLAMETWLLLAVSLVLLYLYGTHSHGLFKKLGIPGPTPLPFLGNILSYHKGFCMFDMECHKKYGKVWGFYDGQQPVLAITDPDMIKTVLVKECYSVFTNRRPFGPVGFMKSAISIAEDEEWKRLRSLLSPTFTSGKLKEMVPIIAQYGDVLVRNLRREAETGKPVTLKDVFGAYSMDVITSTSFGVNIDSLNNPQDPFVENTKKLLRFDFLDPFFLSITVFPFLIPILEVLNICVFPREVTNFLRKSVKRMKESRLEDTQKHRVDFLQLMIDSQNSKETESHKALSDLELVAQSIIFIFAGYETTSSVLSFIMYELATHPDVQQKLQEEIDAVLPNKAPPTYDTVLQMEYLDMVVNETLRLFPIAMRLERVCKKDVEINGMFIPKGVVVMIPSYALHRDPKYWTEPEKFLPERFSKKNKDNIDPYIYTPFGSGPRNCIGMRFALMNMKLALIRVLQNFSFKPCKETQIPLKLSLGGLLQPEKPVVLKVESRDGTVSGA
Summary of the method: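 Luminescent readout of luciferin produced by CYP3A4 (20 nM) dealkylation of Luciferin-PPXE, 25 uM (its KM). NADPH-driven reaction ran 60 min at RT after 10 min compound preincubation; data scaled to 57 uM ketoconazole as 100% inhibition.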

[2] = molecular target: Cytochrome P450 3A4 (Homo sapiens) (UniProt P08684); assay: qHTS Assay for Activators of Cytochrome P450 3A4 (AID 885); note: nearly all actives have a fitted effect of over 65% in size
Summary of the method: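 Human CYP3A4 dealkylates Luciferin-PPXE to luciferin, which luciferase detection converts to light. Substrate was at its KM (25uM), buffer 200mM KPO4, reaction 60 min at RT.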

Row | Structure (SMILES) | Potency [1] | activity change, positive = activation [2] | Potency [2]
1 | COc1ccc(O[C@H]2C=C[C@@H](c3ccccc3)O[C@@H]2CO/N=C\[C@@H](C)[C@H](OCc2ccccc2)C(C)C)cc1 | 3.98 µM (active) | -73.9% [at 11.4 µM] (inactive) | 
2 | CCC1=C2CC[C@H]3C(=O)N(C)C(=O)[C@H]3[C@H]2[C@@]2(Cc3ccccc3)C(=NCC3CC3)OC(=O)N2C1=O | 5.01 µM (active) |  | inactive
3 | COC(=O)[C@@H]1C[C@@]2(O)[C@@H](O)[C@@H](O)[C@@H](O)C[C@H]2N1Cc1ccc(-c2ccccc2)cc1 | inactive |  | 
4 | Cn1c(=O)c(C(=O)COC(=O)c2cc(C(F)(F)F)nc3c(C(F)(F)F)cccc23)c(N)n(CC2CC2)c1=O | 3.98 µM (active) |  | inactive
5 | C[C@@H](c1ccccc1)N1C(=O)[C@H]2[C@H]3[C@H](O)[C@H](O)C/C(=N/OC[C@@H](O)COCc4ccco4)[C@H]3CC[C@@H]2C1=O | 3.98 µM (active) | -66.6% [at 11.4 µM] (inactive) | 
